Bioassay records from PubChem.
Rows were chosen to be rich in hits. Some 5.7% of all compounds tested hit in one or more screens of this group.
PI4K2A block: blocks human PI4K2A kinase activity. activity change, negative = inhibition, % at 76.9 µM. 420,000 tested, 0.13% active. purified PI4K2A, ADP-Glo luminescence, 1 h; hits give low values; in the data active means activity change below about -50%; inconclusive means mostly about -30% to -49%;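 further: -100% = wells without enzyme as full effect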
Target sequence (Q9BTU6 whole entry, looked up): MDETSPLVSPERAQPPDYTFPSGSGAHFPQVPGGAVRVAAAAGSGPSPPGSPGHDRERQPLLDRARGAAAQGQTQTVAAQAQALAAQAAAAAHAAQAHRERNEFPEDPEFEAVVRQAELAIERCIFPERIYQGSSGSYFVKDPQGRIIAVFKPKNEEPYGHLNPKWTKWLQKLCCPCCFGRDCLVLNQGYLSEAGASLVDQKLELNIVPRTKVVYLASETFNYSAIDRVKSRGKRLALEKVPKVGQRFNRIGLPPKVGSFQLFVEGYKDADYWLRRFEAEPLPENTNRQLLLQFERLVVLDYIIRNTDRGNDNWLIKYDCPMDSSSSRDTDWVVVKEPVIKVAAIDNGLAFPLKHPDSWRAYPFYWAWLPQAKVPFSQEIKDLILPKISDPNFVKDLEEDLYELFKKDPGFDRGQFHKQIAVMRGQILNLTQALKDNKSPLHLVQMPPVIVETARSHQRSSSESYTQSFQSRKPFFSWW
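Compounds are screened against recombinant PI4K2A using PI as substrate and ATP, the latter dispensed at 300 microM. Reactions run one hour at ambient temperature before ADP-Glo detection; full inhibition defined by wells lacking enzyme.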
Giardia kill: kills Giardia lamblia; 340,000 tested, 0.15% active; AID 540267; Giardia lamblia trophozoite viability; activity change, % at 7.66 µM, hits read low; in the data active means activity change below about -80%; inconclusive means between about -30% and that limit;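 further: parasites exposed to compound for two days anaerobically before the ATP read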
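Luminescent ATP signal served as the viability read-out, measured 15-30 min after adding ATP detection reagent to trophozoites that had been incubated with compounds for 48 hrs at 37 deg C anaerobically at 100 cells/well.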
KB-V1 cytotox: kills drug-selected multidrug resistant KB-V1 cells. AID 1347076. 400,000 tested, 3.4% active. KB-V1 MDR cells viability, CellTiter-Glo, 72 h. Potency, µM (titrated, usually from 46.1 µM), usual class: cytotoxic; further: potency means the concentration at half of the fitted maximal effect; nearly all actives have a fitted effect of over 60% in size
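Cytotoxicity via CellTiter-Glo luminescence after 72 h compound exposure at 37 degrees C. Cells: drug-selected KB-V1 line, DMEM phenol-red free plus 10% FBS. Compounds tested at multiple concentrations; normalized data fitted to concentration-effect curves.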
KB-3-1 tox: kills parental KB-3-1 adenocarcinoma cells | Potency, µM (top dose mostly 46.1 µM), actives largely listed as cytotoxic | KB-3-1 viability, CellTiter-Glo ATP luminescence, 72 h | 400,000 tested, 1.4% active; further: potency means the concentration at half of the fitted maximal effect; nearly all actives have a fitted effect of over 60% in size
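Cytotoxicity in the drug-sensitive parental line KB-3-1 was scored as loss of CellTiter-Glo luminescence following 72 h incubation with compound. Values come from curve fitting of normalized concentration-response data.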
A549 tox: counter-screen for Nrf2 inhibitors: cytotoxicity in A549 cells; Potency, µM (doses to about 46 µM), inactives show at the top dose activity change, negative = cytotoxicity, hits mostly inhibitors; AID 504648; A549 ARE-Fluc cells, CellTiter-Fluor viability, 18-24 h; 390,000 tested, 0.16% active; further: potency means the concentration at half of the fitted maximal effect
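Cytotoxicity counterscreen: CellTiter-Fluor fluorescence was measured in A549 ARE_Fluc cells after 18-24 h of compound exposure in a concentration series. The subsequent BugLite luminescent read reports ARE-luciferase activity.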
Nrf2 inh: inhibitors of Nrf2 signaling. A549 ARE-Fluc reporter, luciferase luminescence, 18-24 h. Potency, µM (doses to about 46 µM), for the others: at the highest dose activity change, negative = inhibition, actives largely listed as inhibitors. 360,000 tested, 2.1% active; further: potency means the concentration at half of the fitted maximal effect; nearly all actives have a fitted effect of over 60% in size
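Nrf2 activity is the BugLite luminescence, read 15 min after reagent at room temperature, following CellTiter-Fluor cytotoxicity readout (30 min, 37C). Compound titrations were applied for 18-24 h to 5000 A549 ARE_Fluc cells/well in 5% FBS OPTI-MEM.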
Numbers without * were called inactive; i = inactive; ? = inconclusive; / = no result given; ! = a repeat was not active. Unless noted, the call rests on the fitted dose curve; in most records, active means well fitted curve in the direction sought with a large enough effect; inconclusive means small, poorly fitted or top-dose-only effect, or another doubt; inactive means no such curve, though single readings can be large; an effect the other way counts as inactive or inconclusive. Unless noted, on the % scale 0 is the no-effect control and ±100 the full control effect.

SMILES	PI4K2A block	Giardia kill	KB-V1 cytotox	KB-3-1 tox	A549 tox	Nrf2 inh
CC(C)Cn1c(N)c(C(=O)COC(=O)c2ccncc2)c(=O)n(C)c1=O	0	-6	i	i	6%	/
O=C(NCc1ccccc1)Nc1cccn(Cc2ccc(F)cc2)c1=O	2	-8	12µM*	i	-11%	?
COc1cc2nc(N3CCCN(C)CC3)nc(Nc3ccncc3)c2cc1OC	/	/	i	13µM*	/	/
CCc1cn(C2CC(O)C(CO)O2)c(=O)[nH]c1=O (stereo not given)	-10	13	i	4.6µM*	7%	1%
O=c1cc(-c2ccc(F)cc2)oc2ccccc12	2	-5	13µM*	?	1%	11%
CCCc1nc2c(sc3nc4c(cc32)COC(C)(C)C4)c(=O)n1Cc1ccco1	-14	-9	?	i	0%	-11%
CC(=O)Nc1ccc(-c2ccnc3c2CC(C)(C(=O)NCc2ccco2)O3)cc1 (stereo not given)	5	/	i	10µM*	/	/
CC1Cn2cc(C(=O)Nc3cccc(C(F)(F)F)c3)c(=O)c3c(Cl)ccc(c32)O1 (stereo not given)	-3	/	i	i	-3%	?
CCOC(=O)C1CCCN(C(=O)c2ccc3c(=O)n(CCOC)c(=S)[nH]c3c2)C1 (stereo not given)	-4	10	23µM*	i	1%	?
COc1cc2c(cc1NC(=O)COC(=O)[C@@H](NS(=O)(=O)c1cccc(Cl)c1)C(C)C)oc1ccccc12	-2	11	23µM*	i	-1%	-14%
COc1ccc(-n2nc(C(=O)NCCc3ccc(OC)c(OC)c3)c3c4ccccc4n(C)c3c2=O)cc1	-4	12	/	/	-8%	0%
COC(=O)[C@@]12C[C@@H](CC(=O)NCc3cccc(C(F)(F)F)c3)C(=O)N(CCc3ccc(OC)c(OC)c3)C1=CCC(C)(C)C2	-7	/	16µM*	?	/	/
COc1ccccc1N1CCN(S(=O)(=O)CCNC(=O)c2cc(OC)c(OC)c(OC)c2)CC1	-4	22	i	6.5µM*	8%	-5%
C=CCN1[C@@H](CC(C)C)COc2cc(F)ccc2S1(=O)=O	2	/	/	/	/	/
C=CCN(Cc1ccc2c(c1)OCO2)C(C#CCCCC)C(C)C (stereo not given)	2	/	/	/	/	/
COc1cc(C(C(=O)NC2CCCCC2)N(C(=O)Cc2c[nH]c3ccccc23)c2ccccc2C)cc(OC)c1OC (stereo not given)	4	-23	i	i	-7%	15%
Cc1ccc(NS(=O)(=O)c2ccc3c(c2)n(C)c(=O)n3C)cc1	8	-15	i	?	0%	-15%
CCOC(=O)C1=C(COC(=O)/C=C/c2ccc(OC)c(OC)c2)NC(=O)NC1C (stereo not given)	-3	-11	i	i	-1%	-14%
Cc1cc(S(=O)(=O)Nc2c(C)nn(C)c2C)c(Cl)cc1Cl	0	17	18µM*	?	-3%	?
Cn1cc([N+](=O)[O-])c(C(=O)Nc2ccn(C34CC5CC(CC(C5)C3)C4)n2)n1	5	0	15µM*	4.6µM*	-5%	-19%
O=[N+]([O-])c1ccc(N2CCN(S(=O)(=O)c3ccccc3)CC2)cc1	-3	-9	4.6µM*	?	-12%	?
Cc1c(C(=O)OC2CCCCC2)[nH]c2c1C(=O)CC(c1ccccc1)C2 (stereo not given)	1	/	?	i	-1%	1%
CCCCCCC(=O)NC1CCCCN(Cc2ccc(C)cc2)C1=O (stereo not given)	-2	/	/	/	/	/
CCC(C)n1c(NC(=O)c2ccccc2)c(C#N)c2nc3ccccc3nc21 (stereo not given)	-56*	-6	?	?	-22%	/
C[C@H]1[C@@H](OC(=O)N2CCOCC2)CC[C@@]23CCCN2C(=O)CCC[C@@H]13	3	/	/	/	/	/
SMILES	PI4K2A block	Giardia kill	KB-V1 cytotox	KB-3-1 tox	A549 tox	Nrf2 inh
COc1ccc([C@@]23CCN=C2c2[nH]c4ccccc4c2CCN3)c(N)c1	-2	/	/	/	/	/
Cc1ccc(Nc2nc(N)c([N+](=O)[O-])c(N3CCC(C)CC3)n2)cc1C	2	11	23µM*	?	-2%	10%
C[C@H](CO)N1C[C@H](C)[C@@H](CN(C)CC2CCCCC2)Oc2c(NC(=O)Cc3ccccc3)cccc2C1=O	-3	5	?	?	-16%	23µM*
Nc1nc(SCc2nc(-c3ccccc3)no2)[nH]c(=O)c1-c1ccccc1	-3	16	18µM*	i	?	17%
O=C(Nc1nc2ncccn2c1-c1ccc(C(F)(F)F)cc1)c1ccc(F)cc1	-2	/	/	/	/	/
CCOC(=O)c1cccc(NC(=O)CCS(=O)(=O)c2cccs2)c1	-2	12	21µM*	i	-7%	-20%
COc1ccccc1-c1nnc(C2CCN(S(=O)(=O)c3ccc(CC(C)C)cc3)CC2)o1	6	/	i	i	-17%	?
CCOC(=O)c1cccc(NC(=O)CNS(=O)(=O)c2cccs2)c1	6	10	23µM*	i	-6%	-1%
COc1ccc(-n2nc(C(=O)Nc3ccc(Cl)cn3)c3c4ccccc4n(C)c3c2=O)cc1Cl	-1	/	?	i	8%	3%
CCO[C@@H]1OC(C(=O)NCc2ccccc2)=C[C@H](c2ccc(C(F)(F)F)cc2)[C@H]1CCCO	-5	-20	i	i	16µM*	13µM*
Cc1cccc(NC(=O)C[n+]2ccc(N(C)C)cc2)c1	-2	-17	i	13µM*	5%	?
O=C(Nc1ccccn1)C1CCN(S(=O)(=O)c2cccs2)CC1	0	-13	?	i	-8%	?
Cc1ccc(C2CC(=O)c3cnc(N4CCN(c5ccccc5)CC4)nc3C2)cc1 (stereo not given)	1	-4	5.2µM*	?	-10%	10%
C=CS(=O)(=O)N(Cc1ccc(F)cc1)C(=C)C(=O)OC	3	/	/	/	/	/
Cc1cc(CNC(=O)COc2ccc(F)cc2F)c2ccccc2n1	2	-19	?	i	-6%	16µM*
CC(C)(C)OC(=O)n1c2ccsc2c2cnn(Cc3ccccc3F)c(=O)c21	/	/	/	/	-2%	-9%
N#CC1=C(N)N2C(=C(C#N)C13CCN(Cc1ccccc1)CC3)Nc1ccccc12	1	-8	i	i	5%	/
CC1(C)O[C@@H]2C[C@H]3[C@@H]4C[C@H](F)C5=CC(=O)C=C[C@]5(C)[C@@]4(F)[C@@H](O)C[C@]3(C)[C@]2(C(=O)CO)O1	-2	-5	i	i	-10%	?
Cc1ccc(CNC(=O)c2ccc(Cn3c(=O)c4ccccc4n(CC(=O)Nc4ccc(C)cc4)c3=O)cc2)cc1	-3	/	i	i	-4%	-8%
